Reference: PubChem BioAssay AID624295 (Southern Research Specialized Biocontainment Screening …, 2012)
The source made the active and inactive calls. The rule behind the calls is not given here.

Assay: Vero 76 cell cytotoxicity, cytotoxicity control for VEEV inhibitor project, set 6 (AID 624295)
Conditions: Vero 76 cells viability, cytotoxicity counter-screen; series mostly up to 25 µM
In the case of CCN1CCN(Cc2nc3cccc([N+](=O)[O-])c3c(=O)n2-c2ccccc2)CC1, the outcome is reported as “inactive”. In the case of CCN1CCN(Cc2nc3ccc([N+](=O)[O-])cc3c(=O)n2C(C)C)CC1, the outcome is reported as “inactive”. In the case of O=c1c2cc([N+](=O)[O-])ccc2nc(CN2CCNCC2)n1-c1ccccc1, the outcome is reported as “inactive”. For CCN1CCN(Cc2nc3ccc([N+](=O)[O-])cc3c(=O)n2-c2cccc(F)c2)CC1, the outcome was “inactive”. With O=c1c2cc([N+](=O)[O-])ccc2nc(CN2CCCCC2)n1-c1ccccc1F the outcome was “inactive”. With CCN1CCN(Cc2nc3ccc([N+](=O)[O-])cc3c(=O)n2-c2ccccc2)CC1 the outcome was “inactive”. With CN1CCN(Cc2nc3ccc([N+](=O)[O-])cc3c(=O)n2-c2ccccc2F)CC1 the outcome was “inactive”. With CCN1CCN(Cc2nc3ccc([N+](=O)[O-])cc3c(=O)[nH]2)CC1 the outcome was “inactive”. In the case of CCN1CCN(Cc2nc3ccc([N+](=O)[O-])cc3c(=O)n2-c2ccc(F)cc2)CC1, the outcome is reported as “inactive”. For CCN1CCN(Cc2nc3ccc(C(=O)N(C)C)cc3c(=O)n2-c2ccccc2)CC1, the outcome was “inactive”. With NS(=O)(=O)c1ccc(-n2c(-c3ccccc3)nc3ccc(Br)cc3c2=O)cc1 the outcome was “inactive”. For CCN1CCN(Cc2nc3ccc(C(N)=O)cc3c(=O)n2-c2ccccc2)CC1, the outcome was “inactive”. In the case of O=c1c2cc([N+](=O)[O-])ccc2nc(CN2CCNCC2)n1-c1ccccc1F, the outcome is reported as “inactive”. In the case of CCN1CCN(Cc2nc3ccc(I)cc3c(=O)n2-c2ccccc2)CC1, the outcome is reported as “inactive”. With CCN1CCN(Cc2nc3cc([N+](=O)[O-])ccc3c(=O)n2-c2ccccc2)CC1 the outcome was “inactive”.
